# According to PubChem BioAssay (NCI):
# This is part of a sample that, as a whole, favours compounds with a hit. Of some 83,000 tested, about 20% had one in any assay.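 Negative percent growth values reflect cell death: -40 means 40% of the cells present at the start died, and -100 means all died.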 A number with no mark means an inactive call. Calls of active or inactive are those of the source. How the source made its calls: active means growth percent below 10; inactive means the rest.
# Experiments:
# Assay in all cases: NCI-60 one-dose screen, 48 h (100 = growth as untreated, 0 = no growth, -100 = all killed)
# Settings in all cases: 10 µM unless noted
# NCI-H23 lung = test system: NCI-H23 lung
# NCI-H226 lung = test system: NCI-H226 lung
# NCI-H322M lung = test system: NCI-H322M lung
# HOP-62 NSCLC = test system: HOP-62 NSCLC
# NCI-H460 lung = test system: NCI-H460 lung
# HOP-92 NSCLC = test system: HOP-92 NSCLC
# NCI-H522 lung = test system: NCI-H522 lung
# A549/ATCC NSCLC = test system: A549/ATCC NSCLC
# 786-0 renal = test system: 786-0 renal
# COLO 205 colon = test system: COLO 205 colon
Compound,growth (NCI-H23 lung),growth (NCI-H226 lung),growth (NCI-H322M lung),growth (HOP-62 NSCLC),growth (NCI-H460 lung),growth (HOP-92 NSCLC),growth (NCI-H522 lung),growth (A549/ATCC NSCLC),growth (786-0 renal),growth (COLO 205 colon)
COc1ccc(-c2nc(C#N)c(NCC(c3ccc(Cl)cc3)N3CCCCC3)o2)cc1 (stereo not given),91.7%,96%,83.7%,107%,101%,89.3%,84.6%,93.5%,92.5%,87.6%
C=C1C(=O)O[C@H]2[C@H]1CC/C(COC(=O)N1CCC[C@H]1C(=O)Nc1ccc(OC)c(C(N)=O)c1O)=C\CC[C@@]1(C)O[C@@H]21,79.5%,52.8%,90.6%,88.6%,73.9%,-11.2% (active),-28.1% (active),75.4%,41.4%,-25.7% (active)
COc1ccc2[nH]c(=O)c(/C=C/C(=O)c3ccccc3OC)cc2c1,21.3%,38.9%,18.3%,8.67% (active),1.79% (active),-12% (active),3.93% (active),10.4%,8.21% (active),20.4%
C[C@]12CC[C@@H]3c4ccc(O)cc4CC[C@H]3[C@@H]1C[C@H](O)C2,100%,104%,89.5%,72.8%,74.3%,86.1%,54.6%,49.5%,88.1%,128%
CC1(C)CC[C@]2(c3nnc(-c4ccncc4)o3)CC[C@]3(C)C(=CC[C@@H]4[C@@]5(C)CCC(=O)C(C)(C)[C@@H]5CC[C@]43C)[C@@H]2C1,85.6%,64.9%,91.3%,87.6%,77.9%,92.2%,71.2%,73.7%,85%,85%
COc1ccc(Cl)c([N+](=O)[O-])c1,98.5%,101%,98.8%,93.4%,108%,98%,95.7%,99.6%,99.2%,116%
Nc1c(C(=O)Nc2ccccc2Cl)sc2nc3c(cc12)CN(Cc1ccccc1)CC3,103%,91.5%,92.4%,104%,93.4%,109%,88.2%,112%,99%,95.5%
O=C1[C@@H](OS(=O)(=O)CC(F)(F)F)[C@H](c2ccc(F)cn2)N1c1cc2c3ccccc3ccc2c2ccccc12,84.5%,92.3%,104%,88.6%,104%,71.4%,35.7%,82.5%,71.7%,101%
C=C(C)[C@@H]1CCC=C2CC[C@]3(C)[C@H](CC[C@@H]4[C@@]5(C)CCCNC(C)(C)[C@@H]5CC[C@]43C)[C@H]21,66.5%,104%,33.7%,77.8%,-24.6% (active),79.2%,66.7%,13%,-5.34% (active),-43.6% (active)
COC(=O)/C=C/c1cc(OC(C)=O)c2c(c1)C(C(=O)OC)C(c1ccc(OC(C)=O)c(OC(C)=O)c1)O2 (stereo not given),21.3%,81.7%,55.4%,20%,13.8%,33.7%,-20.8% (active),37.4%,19.8%,38.9%
N#Cc1nc(-c2ccccc2)oc1S(=O)(=O)NCC(c1ccc(Cl)cc1)N1CCCCC1 (stereo not given),78.5%,117%,85.3%,96.3%,77.2%,79.4%,-18.3% (active),89.2%,87.1%,79.3%
COC(=O)c1oc2c(C(=O)/C=C/c3ccc(OC)cc3)c(OCCCN3CCCCC3)ccc2c1C,22.1%,89.4%,17.8%,1.98% (active),4.2% (active),-38.8% (active),1.11% (active),-3.52% (active),1.16% (active),29.2%
O=C1Nc2ccc(Br)cc2/C1=N\N=C/c1cn(Cc2ccccc2)c2ccccc12,94.4%,80.5%,84%,97.2%,51.9%,106%,83.9%,91%,103%,114%
CC(C)(C)c1nn(-c2ccccc2)c2c1COCN2Cc1ccc(Cl)cc1,84.7%,87.5%,101%,93%,81.1%,83.1%,4.77% (active),115%,90%,101%
COc1ccc(-c2nc(C#N)c(NCC(c3ccco3)N3CCCC3)o2)cc1 (stereo not given),53.7%,101%,43.3%,47.1%,24.1%,58.2%,30.6%,43.7%,34%,19.9%
COc1ccc2nc3nc4ccc[nH]c4cc3c2c1,73.9%,91.6%,87.6%,87.9%,73.7%,122%,84.4%,91.2%,86.2%,97.9%
CC1CCCN(CCCCCOc2ccc3oc4ccc(Cl)cc4c(=O)c3c2)C1 (stereo not given),78.6%,104%,84.4%,85.7%,54.5%,88.8%,71.1%,76.1%,68.2%,57.5%
Nc1ccc(C2=NN(C(=O)c3cc(-c4ccc(Cl)cc4)nc4ccccc34)C(c3ccc(Cl)cc3)C2)cc1 (stereo not given),50%,60.1%,45.2%,28.8%,17.2%,60.3%,15.4%,43.8%,25.6%,22.6%
CN1C(=O)c2cc(Cl)nc3c(NC(=O)c4cccc(Cl)c4)c(Cl)c(NC(=O)c4cccc(Cl)c4)c1c23,18.7%,23.6%,28.3%,17.4%,2.82% (active),-38.4% (active),-54.6% (active),83.8%,41.6%,1.5% (active)
COc1ccc(-c2cs/c(=N\N=C\c3ccc(O)cc3O)n2/N=C/c2ccc(O)cc2O)cc1,-28.5% (active),-30.5% (active),5.37% (active),-38.5% (active),-10.5% (active),2.31% (active),-35.6% (active),-21.5% (active),6.51% (active),-81.1% (active)
Cn1cc(-c2ccc3c(c2)ncn3-c2ccc(CC(=O)Nc3cc(C(C)(C)C)on3)cc2)cn1,30.2%,22.2%,8.78% (active),36.2%,28.5%,5.11% (active),32.8%,19%,17.6%,38.2%
O=C(/C(=C/c1ccc([N+](=O)[O-])cc1)SCc1ccccc1)c1ccc(Cl)cc1,70.9%,68.4%,105%,80.3%,87.4%,71.1%,41.4%,82.7%,86.9%,70.3%
c1cc(CNC23CC4CC(CC(C4)C2)C3)cc(C[N+](Cc2cccc(CNC34CC5CC(CC(C5)C3)C4)c2)(Cc2cccc(CNC34CC5CC(CC(C5)C3)C4)c2)Cc2cccc(CNC34CC5CC(CC(C5)C3)C4)c2)c1 (stereo not given),42.1% [42 µM],33.5% [42 µM],37.1% [42 µM],33.1% [42 µM],3.83% [42 µM] (active),32.8% [42 µM],-56.4% [42 µM] (active),16.2% [42 µM],18.3% [42 µM],-40.9% [42 µM] (active)
